Only some compounds are listed: those with a hit (about 9% of all), similar ones and a draw of the others.
LMNA splice mod: changes lamin A minigene splicing in HeLa cells | HeLa LMNA splicing GFP/RFP minigene ratio, 48 h | Potency, µM (highest dose often 46.1 µM), inactives show at the top dose ratio change, negative = inhibition, usual class: inhibitors | 0.01% of 200,000 active | AID 1487; active = well fitted inhibition curve with a large enough effect in the signal ratio, with a control signal flat, not every such curve was filed as active; inconclusive = small, poorly fitted or top-dose-only effect, or effect the other way, or a change in a side signal; the % refers to the signal ratio; note: % is set by controls: 0 for no effect and ±100 for the full control effect
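Read-out is the ratio of GFP to DsRed2 object intensity, acquired by 488 nm laser-scanning cytometry on HeLa lamin A-EGFP minigene reporter cells. Compound incubation 48 hrs at 37 °C in Opti-MEM with 2% FBS; DMSO 0.5% final.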
HTT aggregate: reduces HttQ103-GFP aggregates in PC12 cells; PC12 HttQ103-GFP aggregates, Acumen cytometry, 40 h; Potency, µM (highest dose often 46.1 µM), for inactives: at the top dose activity change, negative = inhibition, usual class: inhibitors; 1.1% of 220,000 active; AID 1688; note: % is set by controls: 0 for no effect and ±100 for the full control effect; nearly all actives have a fitted effect of over 60% in size
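Multiplexed with ATP-based cell death, this channel scores GFP aggregates in PC12 cells expressing inducible HTTex1-Q103-GFP. Induction used 100 nM tebufenozide; compounds were tested in concentration series.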
HTT ATP protect: cytoprotection in Huntington HTT-Q103 PC12 cell model; PC12 HTT-Q103 induced, cytoprotection, ATP luminescence, 40 h; 0.14% of 230,000 active; Potency, µM (highest dose often 56.4 µM), inactives show cytoprotection (ATP increase), usual class: activators; note: % of control where 0% means no effect; nearly all actives have a fitted effect of over 45% in size
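Rat PC12, Q103 Htt exon1-GFP fusion, ecdysone promoter; tebufenozide inducer 100 nM final; compound titration; qHTS, 1500 cells/well; ATPlite luminescent read.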
HPGD inh: inhibitors of human 15-hydroxyprostaglandin dehydrogenase (HPGD). P15428. purified HPGD, NADH fluorescence kinetic, PGE2 substrate. Potency, µM, inactives show at the top dose activity change, negative = inhibition, hits mostly inhibitors. 4.3% of 150,000 active. AID 894; active = well fitted inhibition curve with a large enough effect, not every such curve was filed as active; inconclusive = small, poorly fitted or top-dose-only effect, or another doubt; inactive = no such curve, though single readings can be large or run the other way; note: % is set by controls: 0 for no effect and ±100 for the full control effect
Target sequence (P15428 whole entry, looked up): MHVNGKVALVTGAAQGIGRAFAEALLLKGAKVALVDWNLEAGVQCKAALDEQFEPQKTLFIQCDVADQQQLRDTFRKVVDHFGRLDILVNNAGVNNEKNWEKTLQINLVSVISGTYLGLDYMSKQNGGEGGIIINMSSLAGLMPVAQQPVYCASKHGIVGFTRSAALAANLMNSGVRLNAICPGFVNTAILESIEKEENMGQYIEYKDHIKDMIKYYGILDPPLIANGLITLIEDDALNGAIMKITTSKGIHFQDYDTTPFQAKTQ
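NADH formation kinetics: reaction with 30 uM PGE2 and 1 mM NAD+ (final), 20 nM enzyme, Tris-HCl pH 8 with Tween 20, after 15 min compound preincubation at room temperature. Fluorescence change, last versus first of five reads.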
Luc counter: counter-screen: inhibitors of Kinase-Glo firefly luciferase | Potency, µM (doses to about 38.3 µM), without a hit: at the top dose activity change, negative = inhibition, usual class: inhibitors | Kinase-Glo luciferase, ATP luminescence, 8 min | 0.28% of 200,000 active | AID 1379; note: % is set by controls: 0 for no effect and ±100 for the full control effect; nearly all actives have a fitted effect of over 60% in size
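Inhibition of Kinase-Glo luciferase light generation was assessed at 10 uM ATP in pH 7.2 imidazole buffer, with luminescence measured after eight minutes at ambient temperature.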
ALDH1A1 inh: blocks purified human ALDH1A1 activity; AID 1030; 7.3% of 220,000 active; Potency, µM (titrated, usually from 75.3 µM), for inactives: at the highest dose activity, negative = inhibition, actives largely listed as inhibitors; P00352; Purified ALDH1A1, NADH fluorescence, propionaldehyde substrate; active = well fitted inhibition curve with a large enough effect, not every such curve was filed as active; inconclusive = small, poorly fitted or top-dose-only effect, or another doubt; inactive = no such curve, though single readings can be large or run the other way;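 note: plate controls were no enzyme wells and a reference inhibitor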
Target sequence (P00352 whole entry, looked up): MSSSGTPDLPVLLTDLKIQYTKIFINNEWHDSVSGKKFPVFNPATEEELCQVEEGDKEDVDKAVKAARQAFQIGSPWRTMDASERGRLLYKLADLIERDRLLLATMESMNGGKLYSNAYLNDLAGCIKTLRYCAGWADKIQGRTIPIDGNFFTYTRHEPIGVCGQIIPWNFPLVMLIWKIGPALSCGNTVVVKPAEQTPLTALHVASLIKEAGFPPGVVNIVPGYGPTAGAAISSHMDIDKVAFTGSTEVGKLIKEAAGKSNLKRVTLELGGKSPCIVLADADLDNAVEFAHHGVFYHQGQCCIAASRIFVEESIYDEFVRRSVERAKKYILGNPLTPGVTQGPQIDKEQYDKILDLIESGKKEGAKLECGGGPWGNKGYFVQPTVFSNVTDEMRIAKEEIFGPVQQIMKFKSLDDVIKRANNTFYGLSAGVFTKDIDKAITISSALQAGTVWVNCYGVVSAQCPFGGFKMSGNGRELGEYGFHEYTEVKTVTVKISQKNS
* = called active by the depositor; ? = inconclusive; / = not tested or not shown; [ ] = another dose, or the depositor's remark. Unless noted, calls come from the whole dose curve; as a rule, active = well fitted curve in the direction sought with a large enough effect; inconclusive = small, poorly fitted or top-dose-only effect, or another doubt; inactive = no such curve, though single readings can be large; an effect the other way counts as inactive or inconclusive. Potency is the fitted concentration of half-maximal effect.

SMILES	LMNA splice mod	HTT aggregate	HTT ATP protect	HPGD inh	Luc counter	ALDH1A1 inh
CC(C)(C)CC(=O)NC(=S)Nc1ccccc1C(F)(F)F	13%	-12%	-23%	25µM*	-9%	-7%
Cc1ccccc1OCCC(=O)Nc1cccc(S(=O)(=O)Nc2ccccc2Cl)c1	?	12%	-5%[10 µM]	-4%	-1%	3%
NS(=O)(=O)c1ccc(NC(=O)COC(=O)c2cc([N+](=O)[O-])ccc2Cl)cc1	/	-9%[9.22 µM]	12%[10 µM]	/	/	-2%
COc1ccc(N2CCN(C(CNC(=O)C(=O)NCCCn3ccnc3)c3cccnc3)CC2)cc1 (stereo not given)	1%[9.22 µM]	-1%	0%	/	1%	8%
Cn1c(SCC(=O)NC2CCCC2)nnc1-c1ccc(S(=O)(=O)N2CCOCC2)cc1	2%	1%	-6%[10 µM]	-17%	2%	?
Cc1cc(C)cc(NC(=S)N2CCN(Cc3ccccc3)CC2)c1	/	22%	1%	/	2%	4%
CN(C)c1ccc(C=NCCC2(O)CCOC(C)(C)C2)cc1 (stereo not given)	-10%	-10%	-8%[10 µM]	-19%	-1%	0.56µM*
NC(=O)c1ccc(N=Nc2c(O)c3ccccc3[nH]c2=O)cc1	/	-9%[9.22 µM]	-24%[10 µM]	/	/	-8%
O=C(CO/N=C/c1ccc(OC(F)F)cc1)NC1CCCC1	-7%[46 µM]	-10%	-7%	/	1%	1%
C[N+](C)(C)CCCCCC[N+](C)(C)C	?	-10%	?	-4%	-1%	2%
CC(C)CC(=O)/C=C/n1c(=S)oc2ccccc21	?	?	-34%[10 µM]	-19%	-3%	?
Cc1nn(-c2ccccc2)c2sc(C(=O)N(CC(=O)NC(C)(C)C)Cc3ccco3)cc12	-22%	-32%	-3%[10 µM]	-28%	2%	25µM*
O=C(CSc1c2c(nc3ccc(Cl)cc13)CCCC2)N1CCN(C(=O)c2ccco2)CC1	/	/	20µM*	/	/	/
COc1cccc(C(=O)NCC2CCCO2)c1 (stereo not given)	-6%	-7%	5%	8.9µM*	-3%	1%
CC(C)N(C(=O)COC(=O)[C@H](C)NC(=O)c1ccco1)c1ccccc1	?	14%	7%[10 µM]	/	8%	-4%
COc1cc(C(=O)NC(=S)N(C)Cc2ccccc2)cc(OC)c1OC	/	-16%	-27%	/	-1%	?
Cn1cc(CNC(=O)C23CC4CC(CC(C4)C2)C3)cn1	-6%	-4%	-3%[10 µM]	-14%	-2%	5µM*
O=C(O)/C=C/C(=O)Nc1ccc(Cc2ccc(NC(=O)/C=C/C(=O)O)cc2)cc1	/	-20%[9.22 µM]	-5%[10 µM]	/	/	/
COc1ccc2nc(SCC(=O)N3CCN(c4ccc(F)cc4)CC3)c(C#N)cc2c1	-3%	6%	-2%[1.9 µM]	-6%	8%	7.9µM*
C/C(=N/NC(=O)CSc1nc2ccccc2s1)c1ccncc1	/	-11%[9.22 µM]	14%[10 µM]	/	/	20µM*
CCOC(=O)C1CCN(Cc2cn3c(-c4ccc(OC)cc4)nnc3s2)CC1	-6%[46 µM]	/	/	/	/	/
COc1ccc(-c2nn3c(COc4ccccc4)nnc3s2)cc1OC	3%	18%	-68%	?	1%	?
Cc1no[n+]([O-])c1COc1ccc(/C=C(\C#N)C(N)=O)cc1	20%	19%	5%[10 µM]	-18%	-2%	10µM*
COCCCNCCCCOc1cccc(Br)c1	4%	-2%	-8%[10 µM]	5%	2%	0%
CCCc1[nH]nc2c1C(/C(C)=C/c1ccccc1)C(C#N)=C(N)O2 (stereo not given)	?	13%	-19%	-9%	4%	14µM*
SMILES	LMNA splice mod	HTT aggregate	HTT ATP protect	HPGD inh	Luc counter	ALDH1A1 inh
Cc1cccc2sc(NC(=O)CN(C)S(=O)(=O)c3ccc(Br)s3)nc12	?	?	-3%	-17%	-4%	-8%
Cc1ccc(S(=O)(=O)N2c3ccccc3NC(=O)C2CC(=O)Nc2ccccc2)cc1 (stereo not given)	-2%	23%	-10%[10 µM]	-8%	-1%	20µM*
Cc1sc2ncnc(N3CCN(C(=O)c4ccco4)CC3)c2c1C	/	-14%[9.22 µM]	6%[10 µM]	/	2%	-15%
O=C(CNc1ccccc1)N/N=C/c1c[nH]c2ccccc12	-14%	2%	14%[10 µM]	0.13µM*	3%	-3%
O=C(NCCc1ccccc1)c1cc(=O)[nH]c2ccccc12	?	-10%	-20%	/	-1%	?
O=C(N/N=C/c1cccc(NC(=O)c2ccc(Cl)cc2)c1)c1cccc(O)c1	/	-17%[9.22 µM]	-15%[10 µM]	/	/	/
CCc1nn2cc(C(=O)c3ccccc3O)cnc2c1-c1ccc(F)cc1	?	-15%	-23%[10 µM]	16µM*	-1%	?
C=CCSc1nc2c(cnn2-c2ccc(C)c(C)c2)c(=O)[nH]1	-5%	3%	-12%	-12%	-2%	14%
Cc1ccc2cc3cc(C(=O)NCCC(C)C)oc3nc2c1	-11%	-1%	4%	?	-2%	?
O=C(O)CC(c1cccc2ccccc12)n1cccc1 (stereo not given)	2%	?	3%	35µM*	-3%	-7%
COc1ccccc1Nc1n[nH]c(=S)s1	5%[46 µM]	12%	-50%	/	-2%	3.5µM*
C=CCNC(=O)CSc1cc([N+](=O)[O-])cc(S(=O)(=O)Cc2ccccc2)c1	10%	7%	9%[10 µM]	?	2%	4.5µM*
CS(=O)(=O)N1CCN(c2ccccc2NC(=O)c2cccs2)CC1	5%	-15%	-8%[0.074 µM]	-10%	-2%	10µM*
O=C1CSc2ccc(C(=O)Nc3cccc(S(=O)(=O)Nc4ccc(Br)cc4)c3)cc2N1	?	7.9µM*	38%[10 µM]	/	0%	10µM*
Cc1ccc(S(=O)(=O)/N=C2/NC(=O)/C(=C/c3ccncc3)S2)cc1	16%	-3%	?	14µM*	1%	?
O=C(CSC(=S)N1CCCCC1)Nc1ncc2c(n1)CC(c1ccco1)CC2=O (stereo not given)	/	-16%[9.22 µM]	-18%[10 µM]	/	/	4µM*
COc1ccc(-c2cc(=O)c3c(O)cc(O[C@@H]4OC(COC5OC(C)C(O)C(O)[C@@H]5O)C(O)C(O)C4O)cc3o2)cc1 (stereo not given in full)	/	/	-14%	22µM*	-3%	-5%
c1ccc(-c2noc(-c3ccc4c(c3)OCO4)n2)cc1	/	-1%[9.22 µM]	-126%	/	10µM*	8%
CCOc1ccccc1C(=O)Nc1nncs1	-9%	1%	2%	-21%	-4%	-5%
CCOc1cccc(=O)c2c(C)n(CC(=O)c3ccccc3)c(C)c12	/	-2%[9.22 µM]	8%[10 µM]	/	-8%	8.9µM*
S=C(Nc1ccc2c(c1)OCO2)NC1CCN(Cc2ccccc2)CC1	7%	-3%	5%	-2%	-6%	13µM*
